TDP1 cell CPT: DT40-hTDP1 cell growth loss with CPT; chicken DT40 Tdp1-/-;hTDP1 cells + 20 nM CPT, ATP luminescence, 48 h; Potency, µM (series often up to 46.2 µM), for the others: at the highest dose activity change, negative = growth inhibition, actives largely listed as inhibitors; 420,000 compounds, 12% hits; AID 686979; also: potency is read from the fitted curve at half-maximal effect; % is scaled to controls: 0 for no effect and ±100 for the full control effect; nearly all actives have a fitted effect of over 55% in size
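Chicken DT40 Tdp1-/- cells stably complemented with human TDP1 were seeded at 400 cells/well in medium containing 20 nM camptothecin, exposed to pin-transferred compounds, and grown at 37 °C for at least 48 hr. Viability was read as ATP luminescence.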
D3 antag: D3 dopamine receptor (human) antagonism. P35462. D3R cells, DiscoveRx beta-arrestin luminescence, antagonist mode; stronger effect = lower value. 360,000 compounds, 2.5% hits. max response, negative = inhibition, %; in the data active = max response below about -50%; inconclusive = no clear call, values can overlap the other calls; also: % is scaled to controls: 0 for no effect and ±100 for the full control effect
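Cells expressing the human receptor were seeded at 1500 cells/well, incubated overnight at 37 degrees C in 5% CO2, then exposed to library compounds with dopamine controls for 90 minutes at 37 degrees C before luminescent detection.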
IL-1B inflam inh: inflammasome signaling inhibition, IL-1 beta readout; THP-1 LPS/ATP IL-1B secretion, AlphaLISA, 16 h; stronger effect = lower value; AID 743279; 360,000 compounds, 4.7% hits; activity change, % at 57.5 µM; in the data active = activity change below about -50%; inconclusive = mostly about -30% to -49%; also: % is scaled to controls: 0 for no effect and ±100 for the full control effect
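Secreted IL-1B measured by AlphaLISA bead assay after 16 h compound exposure of THP-1 cells; compounds (final up to 57.5 uM) added 1 h before LPS (250 ng/mL) and ATP (1.25 mM) stimulation; lower signal means less secretion.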
DT40 TDP1 no CPT: qHTS for Inhibitors of human tyrosyl-DNA phosphodiesterase 1 (TDP1): qHTS in cells in absence of CPT; 420,000 compounds, 15% hits; Potency, µM (doses to about 46.2 µM), for inactives: top-dose activity change, negative = growth inhibition, actives largely listed as inhibitors; DT40 Tdp1-/- hTDP1 cells, no CPT, ATP luminescence, 48 h; also: potency is read from the fitted curve at half-maximal effect; % is scaled to controls: 0 for no effect and ±100 for the full control effect; nearly all actives have a fitted effect of over 55% in size
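Cells were dispensed at 400 per well, compounds added by pin tool, plates incubated ≥48 hr at 37 °C, then CellTiter-Glo added for 30 min at room temperature before luminescence reading. Line: DT40 Tdp1-/- complemented with hTDP1; camptothecin omitted.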
DRD3 agonist: activates the human D3 dopamine receptor | P35462 | D3R DiscoveRx beta-arrestin cells, luminescence, 90 min | max activation, % | 410,000 compounds, 0.58% hits; in the data active = max activation above about 30%; also: 0% is about no effect
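Cells at 1500/well, incubated overnight, then treated with pinned compounds (dopamine as control) for 90 min at 37 degrees C. DiscoveRx reagent added for 30 - 60 minutes at room temperature; luminescence read.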
ClpP mod: qHTS Assay for Activators of ClpP. Potency, µM (titrated, usually from 57.5 µM), for the others: at the top dose activity change, negative = active. purified B. subtilis ClpP, FRET peptide cleavage, 20 min. 340,000 compounds, 1.9% hits. AID 651965, 2013; active = well fitted falling curve with a large enough effect; inconclusive = small, poorly fitted or top-dose-only effect; inactive = no such curve, though single readings can be large or run the other way; also: potency is read from the fitted curve at half-maximal effect; the source files actives as falling curves though it sought activators and does not explain the sign; nearly all actives have a fitted effect of over 65% in size
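Buffer: 100 mM Tris/HCl pH8, 100 mM KCl, 0.05% low protease BSA, 2.5% glycerol, 0.01% Tween-20. ClpP 10 microg/mL final; 20 min RT; delta FRET normalized to ADEP and DMSO controls.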
An asterisk follows results filed as active; ? = inconclusive; nt = not tested or not shown; ! = not confirmed by another sample; [ ] = another dose, or the depositor's remark. This is a sample that favours compounds with a hit; in the whole collection about 21% have one here. Unless noted, calls follow the shape of the dose curve; as a rule, active = well fitted inhibition curve with a large enough effect; inconclusive = small, poorly fitted or top-dose-only effect; inactive = flat fitted curve, though single readings scatter.

SMILES	TDP1 cell CPT	D3 antag	IL-1B inflam inh	DT40 TDP1 no CPT	DRD3 agonist	ClpP mod
O=C(Nc1cc(C(F)(F)F)ccc1N1CCOCC1)c1cccc(S(=O)(=O)N2CCOCC2)c1	-8%	3	-11	?	4	1%
Cc1cccc(NC(=O)Cn2c(=O)ccc3cc(S(=O)(=O)N4CCCC4)ccc32)c1C	?	nt	nt	16µM*	0	2%
CCOC(=O)N1CCc2c(sc3c2c(=O)n(Cc2ccccc2)c(=O)n3Cc2ccc(C)cc2)C1	?	-5	1	?	6	-4%
Cc1ccc(CN2CCN(Cc3ccco3)CC2)cc1	?	?	7	-6%	-19	1%
C=CCn1c(SCC(=O)Nc2ccc(O)cc2)nc2sc(C)c(C)c2c1=O	2%	-7	7	-20%	5	nt
CCOc1ccc(C(C(=O)NC2CCCC2)N(CCCO)C(=O)c2ccc(-c3ccccc3)[nH]2)cc1 (stereo unspecified)	21µM*	-16	-21	18µM*	-2	-21%
COc1ccccc1NS(=O)(=O)c1cccc(NC(=O)Nc2ccccc2)c1	?	8	-79*	15µM*	3	1%
Cc1cccc(-n2ncc(C(=O)NC3CCCC3)c2C2CCN(C(=O)OC(C)(C)C)CC2)c1	?	4	4	?	-4	-3%
Cc1nn(-c2nc(-c3ccc(F)cc3)cc(C(F)(F)F)n2)c(C)c1Cl	18µM*	nt	nt	18µM*	3	-8%
O=C(COc1ccc(Br)cc1CO)N1CCCc2ccccc21	-6%	-2	-11	26µM*	-6	nt
CCc1ccc(C2N3CC4(C)CN2CC(c2ccccc2)(C3)C4=O)cc1 (stereo unspecified)	?	nt	nt	?	3	0%
COc1cccc(OCCCn2c(-c3ccc(Cl)cc3)nc3ccccc3c2=O)c1	-14%	nt	nt	-16%	-22	1%
Cn1ccc2c(OCC(=O)Nc3ccc(OC(F)(F)F)cc3)cccc2c1=O	12µM*	nt	nt	7.3µM*	9	?
O=C(CCc1nnc(C2(c3ccc(Cl)cc3)CCC2)o1)N1CCCC1	-18%	-13	9	-13%	-1	0%
Cc1cccc(C(=O)N[C@H](C(=O)Nc2nc3ccccc3[nH]2)C(C)C)c1	3.3µM*	-24	91	3.7µM*	-18	1%
O=C(CCNS(=O)(=O)c1ccccc1)OCC(=O)c1ccc[nH]1	1%	10	2	0%	0	-4%
COC(=O)C1=C(C)N(CC2CC2)C(=NCc2cc(OC)c(OC)c(OC)c2)N[C@H]1c1ccccc1	?	-17	-1	23µM*	-16	-1%
CCOC(=O)C[N+]1(C)CCN(C(C)=O)CC1	5%	11	14	10%	2	-1%
C[C@]12CCC(=O)C[C@@H]1CC[C@@H]1[C@@H]2CC[C@]2(C)C=CC[C@@H]12	28%	19	44	?	35*!	0%
C[C@]12C(=O)N(c3ccc(Cl)cc3)C(=O)N1[C@@H]1c3ccccc3OC[C@@H]1[C@H]2c1ccccc1	?	-11	-2	23µM*	-12	-4%
COc1cc(OC)c(OC)cc1/C=C/C(=O)c1ccc(NS(=O)(=O)c2ccc(C)cc2)cc1	?	97	-60*	?	31*	1%
FC(F)(F)c1ccccc1-c1nc(NCCN2CCOCC2)c2ccccc2n1	0%	nt	nt	-11%	nt	nt
CC(=O)c1ccc2c3c(cc(C)c2c1)CCCC3	22%	42	12	-17%	23	nt
Cc1ccc(S(=O)(=O)N2CCN(C(=O)COC(=O)c3cccc(Cl)c3)CC2)c(C)c1	?	7	29	?	-1	0%
COc1ccc(NC(=O)/C(C#N)=C/c2cc(C)n(-c3ccc(N4CCOCC4)c([N+](=O)[O-])c3)c2C)cc1	3.7µM*	-11	-13	2.3µM*	-9	-2%
SMILES	TDP1 cell CPT	D3 antag	IL-1B inflam inh	DT40 TDP1 no CPT	DRD3 agonist	ClpP mod
CN(Cc1ccccc1)Cc1c(O)ccc2ccccc12	?	2	-9	-15%	-3	-2%
CC1(C)N=C(N)N=C(N)N1c1cccc(CN)c1	-25%	4	-2	?	1	nt
COc1cc2oc3ccccc3c2cc1N(CC(=O)N1CCCCC1)S(=O)(=O)c1ccc(C)cc1	?	-6	8	23µM*	-19	-17%
COc1ccc(C(=O)NCC(=O)OCc2nc(N)nc(Nc3ccccc3C)n2)cc1	16%	-11	-15	5%	-16	0%
CCSc1nnc(NC(=O)CN2C(=O)N(C)C3(CCCCC3)C2=O)s1	-5%	0	1	2%	-14	-1%
O=C1Nc2ccccc2C1=Nc1ccc(F)cc1	-1%	-21	-1	0%	8	nt
O=C(Cc1ccc(Cl)cc1Cl)Nc1ccncc1Cl	5.2µM*	9	-25	1.8µM*	3	0%
CCOc1ccc2nc(N/C(N)=N/S(=O)(=O)c3ccc(C)cc3)nc(C)c2c1	?	10	-21	?	-2	?
CCc1c(C)sc2c1CCN(Cc1cccc(F)c1)C2c1ccccc1 (stereo unspecified)	?	nt	nt	12µM*	2	?
O=C(NCc1ccco1)C1Cc2c(-c3cccc(F)c3)ccnc2O1 (stereo unspecified)	0.82µM*	-30	17	1.3µM*	-21	-4%
COc1ccc(N2CCN(C(=O)c3ccc(CS(=O)(=O)c4ccccc4C)o3)CC2)cc1	?	8	19	?	1	1%
COC(C[C@@H]1O[C@H]1[C@H](O)COCc1ccccc1)OC	-6%	-2	14	0%	-1	-1%
COc1ccc(C2=Nn3c(nnc3-c3ccncc3)SC2)cc1OC	?	?	?	?	-3	0%
CCOc1ccc(-n2c(SCC(=O)NC)nnc2-c2ccco2)cc1	8%	-3	6	-2%	4	-13%
O=S(=O)(c1ccccc1)N1CCN(c2ncnc3scc(-c4ccccc4)c23)CC1	16µM*	16	-4	?	0	nt
Cc1ccc(OCC(=O)NNC(=O)c2ccc(F)c(S(=O)(=O)N3CCOCC3)c2)cc1C	-24%	3	15	-9%	-4	1%
COc1ccccc1CNC(=O)C1CCCN(c2nn3cc(-c4ccc(F)cc4)nc3s2)C1 (stereo unspecified)	?	nt	nt	?	-3	0%
O=C(COC(=O)Cc1ccccc1)NCc1ccc2c(c1)OCO2	4%	17	-3	-13%	0	0%

From PubChem BioAssay
